The whole screen tested about 2,100 compounds, of which about 670 (32%) were called active. Not shown: some 50% with an inconclusive outcome. The list shows a part of the results. A number with no mark means an inactive call. The call rests on the fitted dose curve; in most records, active means well fitted inhibition curve with a large enough effect; inconclusive means small, poorly fitted or top-dose-only effect; inactive means no such curve, though single readings can be large or run the other way.
On the % scale 0 is the no-effect control and ±100 the full control effect; potency means the concentration at half of the fitted maximal effect.

This assay can be described thus: CMV-Luciferase Counterscreen for Inhibitors of ATXN expression. Further: nearly all actives have a fitted effect of over 55% in size. Particulars: HEK-293 CMV-luciferase reporter, luminescence, 24 h; series mostly up to 57.5 µM; activity change, negative = inhibition: at the top concentration. For orientation: The purpose of a counterscreen is to sort out artefacts and off-target activity.
Turning to `Cc1ccc(NC(=O)CSc2ccc(Br)cc2)cc1S(=O)(=O)N1CCOCC1`, the Potency is 22.4 µM (active).
Take `Cc1cc(NCc2ccccn2)n2nc(C)c(-c3ccc(Cl)cc3)c2n1`: the Potency is 20 µM (active).
For `Nc1nc(NCCCN2CCOCC2)nc(Nc2ccccc2F)c1[N+](=O)[O-]`, the “activity change, negative = inhibition” value is -23.9%.
Regarding `O=C(CN1CCCC1)N/N=C/c1c(O)ccc2ccccc12`, the Potency is 1.78 µM (active).
Turning to `COC1=CC(=O)C=C(OC)C1(O)CC(C)=O`, the “activity change, negative = inhibition” value was -10%.
Take `Cc1ccc(-n2ncc(C(=O)Nc3ccc(Cl)cc3)c2C2CCNCC2)cc1C`: the “activity change, negative = inhibition” value is -12.6%.
`COc1ccc(-c2nn(-c3ccccc3)cc2C(=O)NC(=S)NNC(=O)c2ccncc2)cc1`: the Potency is 8.91 µM (active).
For `COc1cc(CNCc2ccncc2)cc(Br)c1OCc1ccccc1F`, the Potency is 2 µM (active).
On to `Cc1cc(SCC(=O)NN)c2cc(Br)ccc2n1`, for which the “activity change, negative = inhibition” value was 0.829%.
Consider `CC(=O)N/N=C/c1cc(C(C)(C)C)cc(/C=N/NC(C)=O)c1O`, for which the Potency is 3.16 µM (active).
Consider `O=c1cnnc(N/N=C/c2ccccn2)[nH]1`, for which the Potency was 1.41 µM (active).
For `CCCC(=O)NC(c1ccc(Cl)cc1Cl)c1ccc2cccnc2c1O` (configuration not stated), the Potency was 2.51 µM (active).
On the same count and under the same terms, with `CCc1nc2ccc(C(=O)Nc3cccc(NS(C)(=O)=O)c3)cn2c1N(CC)Cc1cccc(Br)c1` the figure was 31.6 µM (active); with `Cc1ccc(C2CC(=O)Nc3c2ccc2ccccc32)cc1[N+](=O)[O-]` (configuration not stated), 17.8 µM (active).
Take `COc1cc2c3nnc(-c4ccc(F)cc4)c-3cn(Cc3ccccc3F)c2cc1OC`: the activity change, negative = inhibition is 65% [at 11.4 µM].
As for `Cc1nc2ccc(NC(=O)c3ccc(S(=O)(=O)N(C)c4ccccc4)cc3)cc2s1`, the Potency is 3.98 µM (active).
`CN(C)c1ccc(NC(=O)Nc2nc(C(N)C3CCCCC3)cs2)cc1` (configuration not stated): the “activity change, negative = inhibition” value is -22.2%.
As to `COc1cccc(/C=N/NC(=O)c2ccc(-c3ccccc3)cc2)c1O`, the Potency is 2 µM (active).
For the molecule `CCN(CC)CCn1c2ccccc2c2cnc(N)c(C#N)c21`, the activity change, negative = inhibition is -22.5% [at 11.4 µM].
Regarding `Cc1ccc(/C=N/NC(=O)C2=NNC(c3ccccc3)(c3ccccc3)C2)c(O)c1`, the Potency was 3.16 µM (active).
`Cc1[nH]n2c(=O)cc(C(C)(C)C)nc2c1-c1ccccc1`: the Potency is 3.55 µM (active).
Take `Cc1ccc(-c2nc3cc(Br)cnc3nc2-c2ccc(C)cc2)cc1`: the activity change, negative = inhibition was -25.9% [at 11.4 µM].
On to `O=C(Nc1cccnc1)C1Cc2c(-c3ccc4c(c3)OCO4)ccnc2O1` (configuration not stated), for which the activity change, negative = inhibition is -23.6% [at 11.4 µM].
On to `CC(C(=O)c1ccc(-c2ccccc2)cc1)[n+]1cccc(NC(=O)c2ccccc2)c1` (configuration not stated), for which the activity change, negative = inhibition is -21.8% [at 11.4 µM].
Take `COc1cc(/C=N/Nc2snc(SC)c2C#N)cc(OC)c1OC`: the “activity change, negative = inhibition” value was 1.9%.
In the case of `O=C(NCC1CC1)c1ccc2c(c1)S(=O)(=O)c1cc(Cl)ccc1C2=O`, the activity change, negative = inhibition was -10.6% [at 11.4 µM].
Consider `CCOc1cc([C@@H]2C[C@H]3CN(c4ccccc4)C(=O)[C@]34CCCN24)ccc1OC`, for which the “activity change, negative = inhibition” value was 4.3%.
Turning to `COc1ccc(/C=C2\SC(=S)N(CCCC(=O)NNC(=O)c3ccccc3O)C2=O)cc1`, the Potency was 3.98 µM (active).
As for `CN(C)CCCN(C(=O)c1ccc2c(c1)CCCC2)c1nc2cc3c(cc2s1)OCO3`, the “activity change, negative = inhibition” value is -9.48%.
As for `Cc1ccc(C(C)C)c(OCc2ccc(C(=O)N/N=C/c3cccc(O)c3O)cc2)c1`, the Potency was 2.82 µM (active).
As for `CCCCC(=O)NC(c1ccc(OC)c(OC)c1)c1ccc2cccnc2c1O` (configuration not stated), the Potency is 2.82 µM (active).
As to `O=C(Nc1ccc(NC(=O)c2cccs2)cc1)c1ccc2c(c1)OCO2`, the activity change, negative = inhibition is -7.86% [at 11.4 µM].
On to `CC(=O)NC(c1cccs1)c1cc(Br)c2cccnc2c1O` (configuration not stated), for which the Potency was 4.47 µM (active).
As to `CC(C)N(C(=O)COC(=O)c1ccccc1C(=O)c1ccc(Cl)c([N+](=O)[O-])c1)C(C)C`, the activity change, negative = inhibition was -18% [at 11.4 µM].
Turning to `O=[N+]([O-])c1ccc(/C=N/N=C/c2ccc([N+](=O)[O-])o2)o1`, the Potency was 14.1 µM (active).
On to `CCCCC(=O)NC(c1ccccc1Cl)c1ccc2cccnc2c1O` (configuration not stated), for which the Potency is 2.51 µM (active).
Regarding `Cc1ccccc1C(=O)N1CCN(c2ccc(NC(=O)c3ccc4c(c3)OCCO4)cc2)CC1`, the Potency is 2.24 µM (active).
With `Nc1nonc1-n1nnc(C(=O)N/N=C/c2ccccc2O)c1CN1CCCC1`, the Potency was 10 µM (active).
On the same count and under the same terms, as for `O=C(N/N=C/c1cc(Br)ccc1O)c1ccncc1`, the figure is 1 µM (active); as for `CCC(=O)NC(c1ccc(C)cc1)c1cc([N+](=O)[O-])c2cccnc2c1O` (configuration not stated), 7.08 µM (active); as for `Cc1sc2ncnc(NCC(O)c3ccc([N+](=O)[O-])cc3)c2c1C` (configuration not stated), 5.62 µM (active).
For the molecule `Cc1ccc(C)c(NC(=O)c2ccccc2NS(=O)(=O)c2cc([N+](=O)[O-])ccc2C)c1`, the Potency is 1 µM (active).
With `N#Cc1c(Oc2ccc3ccccc3c2)sc(C(=O)c2ccccc2)c1N`, the Potency is 14.1 µM (active).
Turning to `O=C(CSc1n[nH]c(-c2ccccn2)n1)Nc1ccccc1`, the Potency is 7.94 µM (active).
In the case of `CCOC(=O)c1c(NC(=O)COC(=O)Cn2cnc3ccccc32)sc(C)c1C`, the “activity change, negative = inhibition” value is 20.6%.
In the case of `Cc1cc(C(=O)CN2C(=O)c3ccccc3S2(=O)=O)c(C)n1C(C)C`, the Potency was 0.562 µM (active).
Take `Oc1ccc(Cl)c2cccnc12`: the “activity change, negative = inhibition” value is -22.2%.
For the molecule `CN(C)C(=O)c1cccc(-c2cnc3c(NC=O)cc(-c4ccccc4N(C)C)cn23)c1`, the activity change, negative = inhibition was -27.7% [at 11.4 µM].
With `Cc1cc(C(=O)CN2C(=O)c3ccccc3S2(=O)=O)c(C)n1CC1CCCO1` (configuration not stated), the Potency was 0.501 µM (active).
Still for that read-out and setting: as for `Cc1cc(C)c(C(=O)/C=C/c2ccc(C(C)C)cc2)c(=O)[nH]1`, the figure is 8.91 µM (active).
In the case of `NC(c1csc(Nc2nccc(C(F)(F)F)n2)n1)C1CCCCC1` (configuration not stated), the activity change, negative = inhibition is 13.2% [at 11.4 µM].
Take `CCOC(=O)N1CCN(c2ccnc3cc(Cl)ccc23)CC1`: the Potency was 2.51 µM (active).
For `CCC(=O)NC(c1ccc(OC)c(OC)c1)c1cc(Cl)c2cccnc2c1O` (configuration not stated), the Potency was 1.41 µM (active).
Take `O=C(CNC(=O)c1ccc(F)cc1)N/N=C/c1cc(Br)ccc1OC(=O)/C=C/c1ccco1`: the Potency was 8.91 µM (active).
In the case of `COc1cccc(C(=O)c2sc(NC(C)C)nc2N)c1`, the activity change, negative = inhibition is 267% [at 11.4 µM].
As to `O=C(NNC1=Nc2ccccc2SC1)c1ccc(Cl)cc1`, the Potency was 1.78 µM (active).
Consider `C/C(=N\NC(=O)c1cc(-c2cccnc2)nc2ccccc12)c1ccc(O)cc1O`, for which the Potency was 2.51 µM (active).

The values above are taken from PubChem BioAssay AID1745847 (National Center for Advancing Translational Sciences (NCATS), 2022).
